Several values for one entry are separate records, joined by “and”; a condition that tells them apart may be missing. Identical values can stand only once. The campaign covered roughly 9,600 compounds. About 20 (0.2%) were called active. This is one part of a sample in which actives are shown more often than they occur.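 The calls were made as follows: active = highest normalized replicate activity of 15 or more, or at least half the replicates reach 15 or more; inactive = neither condition met.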 A structure can be active in one record and inactive in another.

The assay can be described thus: activators of Pax4 gene expression, primary screen, RT-PCR, mouse alpha TC1 cells, single point (AID 1053180).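 Also: Pax4 Ct normalized to GAPDH with activation seen as lower delta delta Ct; plate controls were plate neutral control wells for no effect and Pax4 plasmid positive control for full effect.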 Particulars: Pax4 mRNA qPCR, 6 days, at 10 µM, stronger effect = higher value, 100% = Pax4 plasmid added at qPCR. (Real-time PCR tracks product formation cycle by cycle.)
As for `Cc1nc(N2[C@@H](C#N)[C@@H](c3ccccc3)[C@@H]2CO)sc1C`, the activation is 0.0005% (inactive).

On to `CN1CCN(C(=O)C[C@H]2C[C@H]3c4cc(NS(C)(=O)=O)ccc4O[C@H]3[C@H](CO)O2)CC1`, for which the activation was 0% (inactive).

For `O=C(Cc1ccccc1)N1CC[C@@H]2[C@@H](CO)Nc3ccc(C#Cc4cccc(F)c4)cc3[C@@H]21`, the activation was 0.0035% (inactive).

For the compound `C[C@H](CO)N1C[C@H](C)[C@@H](CN(C)C(=O)c2ccc3ccn(C)c3c2)OCc2cnnn2CCCC1=O`, the activation is 0.0015% (inactive).

Take `C[C@@H](NC(=O)C[C@H]1CC[C@@H]2[C@@H](COc3ccc(NC(=O)C4CCOCC4)cc3C(=O)N2C)O1)c1ccccc1`: the activation was 0.0015% (inactive).

As to `CO[C@@H]1CC[C@H]2CCOc3c(C#N)cccc3C(=O)N(C)CCCC(=O)N(C)C[C@H]1O2`, the activation was 0.001% (inactive).

Regarding `C[C@@H]1CN([C@@H](C)CO)C(=O)Cc2cc(NC(=O)C3CCCCC3)ccc2O[C@@H]1CN(C)Cc1ccc(Cl)c(Cl)c1`, the activation is 46.5% (active).

As to `N#Cc1cccc(-c2ccc(C3[C@@H]4CN(Cc5ccccc5)C[C@H]3N4)cc2)c1` (stereo partly drawn), the activation is 2.74% (inactive) and 0.113% (inactive).

Take `N#C[C@H]1[C@@H](c2ccccc2-c2cccc(F)c2)[C@H](CO)N1C(=O)CN1CCOCC1`: the activation is 0.006% (inactive).

Regarding `O=C(C[C@@H]1C[C@H]2c3cc(NC(=O)NC4CCCC4)ccc3O[C@H]2[C@H](CO)O1)NCc1ccccc1F`, the activation is 0.02% (inactive).

Consider `COc1cccc(-c2ccc(C3[C@@H]4CN(Cc5ccccn5)C[C@H]3N4)cc2)c1` (stereo partly drawn), for which the activation was 0.0705% (inactive) and 213% (active).

In the case of `O=C(CC1CC1)N1CC[C@@H]2[C@H]1c1cc(-c3ccc(F)cc3)ccc1N[C@@H]2CO`, the activation is 0.0045% (inactive).

Regarding `C[C@H]1CN([C@@H](C)CO)C(=O)Cc2cc(NC(=O)C3CCCCC3)ccc2O[C@H]1CN(C)Cc1ccc(Cl)c(Cl)c1`, the activation is 0.106% (inactive).

As to `CO[C@H]1CN(C)C(=O)c2cc(NC(=O)C3CCOCC3)ccc2OC[C@H](C)NC[C@@H]1C`, the activation was 0.0005% (inactive).

Consider `O=C(C[C@@H]1CC[C@H]2[C@@H](COC[C@@H](O)CN2C(=O)Cc2ccccc2)O1)NC1Cc2ccccc2C1`, for which the activation was 0.021% (inactive).

As for `CC(C)(O)C#Cc1ccc([C@H]2[C@H]3CN(S(C)(=O)=O)CCCCN3[C@H]2CO)cc1`, the activation was 0.0005% (inactive).

On to `O=C(C[C@H]1C[C@H]2c3cc(NS(=O)(=O)c4ccccc4)ccc3O[C@H]2[C@H](CO)O1)N1CCOCC1`, for which the activation is 0.0015% (inactive).

In the case of `CCCN(C)C[C@H]1OCCCC[C@@H](C)Oc2ccc(NC(=O)CCCN(C)C)cc2C(=O)N([C@H](C)CO)C[C@@H]1C`, the activation was 0.002% (inactive).

Turning to `O=C(NC1CCCC1)N[C@H]1C=C[C@H](CC(=O)N2CCOCC2)O[C@H]1CO`, the activation is 0.0045% (inactive).

Regarding `O=C(C[C@H]1CC[C@H]2[C@@H](COC[C@H](O)CN2Cc2ccc3c(c2)OCO3)O1)N1CCCCC1`, the activation was 0.0435% (inactive).

For the compound `N#Cc1cccc(-c2ccc(C3[C@@H]4CN(C(=O)Nc5ccc(C(F)(F)F)cc5)C[C@H]3N4)cc2)c1` (stereo partly drawn), the activation was 8.39% (active) and 0.03% (inactive).

On to `O=C(c1ccccn1)N1CC[C@@H]2[C@@H](CO)Nc3ccc(C#Cc4cccnc4)cc3[C@@H]21`, for which the activation is 0.001% (inactive).

As to `CO[C@@H]1CN(C)C(=O)c2ccc(NC(=O)c3ccccc3F)cc2OC[C@H](C)N(C)C[C@H]1C`, the activation is 0.0025% (inactive).

In the case of `Cc1ccccc1S(=O)(=O)N1C[C@@H]2N[C@H](C1)C2c1ccc(/C=C/c2ccccc2)cc1` (stereo partly drawn), the activation was 0.183% (inactive).

Consider `COc1ccc(S(=O)(=O)Nc2ccc3c(c2)CC(=O)N([C@H](C)CO)C[C@H](C)[C@H](CN(C)Cc2ccc(C(=O)Nc4ccccc4N)cc2)O3)cc1`, for which the activation was 15.1% (active).

As to `Cc1ccccc1S(=O)(=O)N1C[C@@H]2N[C@H](C1)C2c1ccc(-c2cccc(C#N)c2)cc1` (stereo partly drawn), the activation was 0.966% (inactive) and 11.5% (active).

As to `C[C@H](NC(=O)C[C@H]1C=C[C@@H](NC(=O)c2cccnc2)[C@H](CO)O1)c1ccccc1`, the activation was 0.0005% (inactive).

Regarding `Cn1cnc(S(=O)(=O)N[C@H]2CC[C@H](CC(=O)NCC3CCCCC3)O[C@@H]2CO)c1`, the activation was -0.0005% (inactive).

For `Cc1noc(C)c1S(=O)(=O)N(C)C[C@@H]1Oc2c(NC(=O)c3ccc(-c4nccs4)cc3)cccc2C(=O)N([C@@H](C)CO)C[C@H]1C`, the activation is -0.0005% (inactive).

Turning to `CN(C)c1ccc2c(c1)[C@@H]1C[C@@H](CC(=O)NC3CCCCC3)O[C@@H](CO)[C@@H]1O2`, the activation is 0.029% (inactive).

Take `CO[C@H]1CN(C)C(=O)c2cc(NC(=O)CC(F)(F)F)ccc2OC[C@@H](C)N(CC2CC2)C[C@@H]1C`: the activation was -0.0005% (inactive).

As for `O=C(c1cccc(F)c1)N1CC(=O)N2[C@@H](CO)[C@H](c3ccc(C4=CCCCC4)cc3)[C@@H]2C1`, the activation was 0.025% (inactive).

As for `C[C@H](CO)N1C[C@H](C)[C@@H](CN(C)Cc2ccccc2)Oc2c(NC(=O)Cc3cn(C)c4ccccc34)cccc2C1=O`, the activation was 13.8% (active).

Turning to `CN(C)C(=O)C[C@H]1C[C@@H]2c3cc(NC(=O)Nc4ccc(F)cc4)ccc3O[C@@H]2[C@@H](CO)O1`, the activation is 0.013% (inactive).

On to `O=C(C[C@H]1C[C@@H]2c3cc(NC(=O)NC4CCCC4)ccc3O[C@@H]2[C@@H](CO)O1)NCc1ccccc1F`, for which the activation is 0.0035% (inactive).

With `C[C@@H]1CCCCO[C@@H](CN(C)S(=O)(=O)c2ccc(F)cc2)[C@H](C)CN([C@@H](C)CO)C(=O)c2cc(N(C)C)ccc2O1`, the activation was 0.002% (inactive).

With `Cc1cccc(-c2ccc(C3[C@@H]4CN(Cc5cccc(F)c5)C[C@H]3N4)cc2)c1` (stereo partly drawn), the activation was 50.5% (active) and 0.557% (inactive).

In the case of `CO[C@H]1CC[C@H]2CCOc3c(C#N)cccc3C(=O)N(C)C[C@H](OC)[C@H](C)C(=O)N(C)C[C@@H]1O2`, the activation was -0.0005% (inactive).

Take `CNC[C@H]1Oc2cc(C#Cc3ccccc3OC)ccc2S(=O)(=O)N([C@@H](C)CO)C[C@@H]1C`: the activation was 0.371% (inactive).

On to `COc1ccc2c3c(n(C)c2c1)[C@H](CO)N(S(=O)(=O)c1ccc(C)cc1)CC31CCN(C)CC1`, for which the activation is 0.052% (inactive).

For the compound `C[C@@H]1CCCCO[C@H](CN(C)C(=O)c2ccncc2)[C@H](C)CN([C@H](C)CO)C(=O)c2cc(NS(=O)(=O)c3cccs3)ccc2O1`, the activation is 0.001% (inactive).

As for `CN(C)C(=O)c1ccc(-c2ccc([C@H]3[C@H](C#N)N(C(=O)C4CC4)[C@H]3CO)cc2)cc1`, the activation is 0.0005% (inactive).

`Cc1ccc(S(=O)(=O)N(C)C[C@@H]2OCCCC[C@@H](C)Oc3ccc(NC(=O)c4ccncc4)cc3C(=O)N([C@@H](C)CO)C[C@H]2C)cc1`: the activation was 0% (inactive).

As to `CO[C@@H](CN(C)C(=O)c1ccc2c(c1)OCO2)[C@@H](C)CN([C@H](C)CO)S(=O)(=O)c1ccc(Cl)cc1`, the activation was 0.019% (inactive).

For `CCS(=O)(=O)N1Cc2cc(C(=O)NCCOC)nc(-c3cccc(-c4ccncc4)c3)c2[C@H]1CCO`, the activation is 0% (inactive).

Take `Cc1ccccc1-c1ccc(C2[C@@H]3CN(Cc4ccc5c(c4)OCO5)C[C@H]2N3)cc1` (stereo partly drawn): the activation was 0.039% (inactive) and 0.046% (inactive).

With `COc1cccc(-c2cccc(-c3nc(C(=O)O)cc4c3[C@@H](CCO)N(S(=O)C(C)(C)C)C4)c2)c1` (stereo partly drawn), the activation is 0% (inactive).

For the compound `COc1ccccc1NC(=O)N1C[C@@H]2N[C@H](C1)C2c1ccc(-c2cccc(C#N)c2)cc1` (stereo partly drawn), the activation was 0.02% (inactive) and 0.24% (inactive).

(Values after PubChem BioAssay AID1053180 (Broad Institute, 2014).)
